Several values for one entry are separate records, joined by “and”; a condition that tells them apart may be missing. Equal values may be shown once. Screen size: about 360,000 compounds; about 9,100 (2.5%) were called active. About 4% were inconclusive and are not listed. Cut-off read from the data, not from the text of the source: active = max response below about -50%; inconclusive = no clear call, values can overlap the other calls; inactive = above that. The entries come from a sample that favours actives as a whole.
Molecular target: D(3) dopamine receptor (Homo sapiens) (UniProt P35462)
Sequence (P35462 whole entry, looked up): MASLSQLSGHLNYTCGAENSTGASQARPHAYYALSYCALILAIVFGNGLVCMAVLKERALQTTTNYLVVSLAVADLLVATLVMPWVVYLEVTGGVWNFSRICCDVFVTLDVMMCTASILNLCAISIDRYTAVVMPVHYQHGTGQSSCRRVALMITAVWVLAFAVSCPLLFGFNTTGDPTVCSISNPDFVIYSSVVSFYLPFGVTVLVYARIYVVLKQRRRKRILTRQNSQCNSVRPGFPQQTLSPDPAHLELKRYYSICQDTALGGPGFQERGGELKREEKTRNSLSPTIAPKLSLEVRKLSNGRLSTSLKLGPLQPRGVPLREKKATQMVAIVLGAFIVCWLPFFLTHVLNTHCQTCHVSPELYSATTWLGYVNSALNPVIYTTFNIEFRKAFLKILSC
Experiment: qHTS of D3 Dopamine Receptor Antagonist: qHTS
Conditions: D3R cells, DiscoveRx beta-arrestin luminescence, antagonist mode; hits give low values
In short: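 Cells expressing the human receptor were seeded at 1500 cells/well, incubated overnight at 37 degrees C in 5% CO2, then exposed to library compounds with dopamine controls for 90 minutes at 37 degrees C before luminescent detection.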
% is set by controls: 0 for no effect and ±100 for the full control effect.

Max response, negative = inhibition, active:
Cc1cc(=O)oc(C)c1C(=O)NCCN(C)Cc1ccccc1 -76.1%
O=C(N1CCOCC1)N1CCOCC1 -50.3%
CC1(C)CCSC(/C=C/c2ccccc2)=N1 -74.9%
CC(C)(Oc1ccc(C2CC2(Cl)Cl)cc1)C(=O)O (stereo not drawn) -111%
N#Cc1ccc(C(=O)Nc2nc(-c3cccs3)c(C(=O)C(F)(F)F)s2)cc1 -58.8%
CCOC(=O)N1CCN(S(=O)(=O)c2ccc(C(=O)Nc3ccc(F)cc3F)cc2)CC1 -76.7%
CCOc1cc(CNCc2ccccn2)ccc1OCC(=O)NC(C)(C)C -58.7%
COc1ccc(Cl)cc1NC(=O)NCC1CCN(Cc2ccccc2F)CC1 -85.7%
Oc1c(CN2CCN(c3ccc(F)cc3)CC2)cc(Cl)c2cccnc12 -59.7%
COc1ccc(NC(=O)Nc2cccc3cccnc23)cc1 -66.6%
Cc1[nH]c2ccc(C(=O)N3CCN(C)CC3)cc2c1C -72.7%
CCc1nn(CCCN2CCN(c3cccc(Cl)c3)CC2)c(=O)n1CCOc1ccccc1 -77.2% and -89.6%
CCCN(CC1COc2ccccc2O1)C(=S)Nc1ccc(C)cc1 (stereo not drawn) -53.1%
Cc1cccc(CS(=O)(=O)c2ncc(Cl)c(C(=O)Nc3ccc(F)cc3)n2)c1 -105%
COc1ccc(CN2CCN(C(=O)c3cc(C4CC4)nn3-c3ccccc3)CC2)cc1F -50%
COc1ccc(C(C#N)=C2C=CC(=NO)c3ccccc32)cc1 -54%

Max response, negative = inhibition, inactive:
O=C(NCC(O)c1nc2ccccc2[nH]1)c1ccc(Br)cc1 (stereo not drawn) -3.7%
Cc1ccc2nc(-c3ccco3)c(Cc3cccc(Cl)c3)n2c1 -5.94%
CC1CCN(CCC(=O)Nc2ccccc2)CC1 -0.851%
COc1cccc(C(NC(C)=O)c2nc(-c3cnc4ccccc4c3)cs2)c1 (stereo not drawn) 11.3%
CC1(C(=O)Nc2ccc3c(c2)OCCO3)CCN1C(=O)Cc1cc(F)ccc1F (stereo not drawn) 26.4%
CC(C)c1ccc(OCC(O)CN2CCN(c3ccccn3)CC2)cc1 (stereo not drawn) -29.5%
COC(=O)[C@@]12C[C@@H](CC(=O)N3CCCCC3)C(=O)N(Cc3ccc4c(c3)OCO4)C1=CCC(C)(C)C2 -15.1%
CCN(CC(=O)Nc1c(F)cccc1F)C(=O)c1ccc(Sc2nncn2C)c([N+](=O)[O-])c1 2.59%
O=C(Nc1ccc(CSc2ccccc2)cc1)c1ccc(CN2CCOCC2)cc1 2.28%
CCNC(=O)C1(C)CCN(Cc2ccc(C(=O)OCC)o2)C1 (stereo not drawn) -10.7%
COC(=O)CCCCC1=CCC2C(=O)C=C(O)C2C1 (stereo not drawn) 0%
COc1ccc([C@H]2CC(=O)C[C@@H](CCn3cc(CC4CCCC4)nn3)O2)cc1 5.27%
Cc1cccc(C)c1NC(=O)CN1CCN(c2ccc(F)cc2)CC1 -14.3%
CN(CC(=O)NC1CCCCC1)S(=O)(=O)c1ccc(Br)s1 -7.06%
Cc1ccccc1Cn1c(C)c(C(=O)NCc2cccc(C(F)(F)F)c2)sc1=O -29.9%
CNC(=S)Nc1ccc([N+](=O)[O-])cc1 -17.8%
CC1(C(=O)Nc2cccc(Oc3ccccc3)c2)CCN1Cc1ccccc1Cl (stereo not drawn) 11.7%
C/C=C(\C)C(=O)NCCN1C2=NC[C@H](Cc3ccc(O)cc3)N2C[C@@H]1Cc1ccc(OC)cc1 -17.1%
CCOCCCNCc1cc(Br)ccc1OCC 4.27%
CC1(Oc2cccc(F)c2)CCN(Cc2ccccc2OC(F)F)C1 (stereo not drawn) -21.8%
O=C(NCc1ccco1)c1cccc(-c2ccc3nncn3c2)c1 -9.17%
Cc1ccc(-c2nc3ccc(Br)cn3c2Cc2ccccc2C(F)(F)F)cc1 -15%
CC(Nc1nc(N2CCOCC2)nc2ccccc12)c1ccccc1 (stereo not drawn) -1.04%
COc1ccc(NS(=O)(=O)c2cccc3nsnc23)cc1Cl -6.5%
COc1ccc(-c2ccc(CN3C(C(C)C)C(=O)N(Cc4cn(CC5CCCCC5)nn4)CCS3(=O)=O)cc2)cn1 (stereo not drawn) 14.3%
COc1ccc(-c2cc3c(c4c2ccn4C)C2CCC3C2)cn1 (stereo not drawn) 12.4%
COc1ccc(NC(=O)CN(C)C(=O)c2cc(C3CC3)nn2-c2ccccc2)cc1 -0.552%
Cc1nc(C(F)(F)F)ccc1C(=O)N1CCC1(C)C(=O)NS(=O)(=O)c1ccccc1Cl (stereo not drawn) -15.5%
Cc1[nH]c2ccccc2c1C(=O)c1cc([C@H](NC(=O)OC(C)(C)C)C(C)C)sc1N 17.9%
O=C(Nc1ccccc1)O/N=C1/CCCc2occc21 -1.95%
CCN(CC(=O)Nc1ccc(NC(C)=O)cc1)C(=O)C1CC(=O)N(c2ccc3c(c2)OCCO3)C1 (stereo not drawn) 19%
COc1ccc(CCCNC(=O)C2Cc3c(-c4cccc(C(N)=O)c4)ccnc3O2)cc1 (stereo not drawn) 2.06%
c1ccc(Cc2c(-c3ccco3)nc3c4ccccc4ccn23)cc1 21.1%
Cc1cccc(S(=O)(=O)N(C)C[C@H]2OCc3cnnn3CCCC(=O)N([C@@H](C)CO)C[C@H]2C)c1 19.6%
O=C(CSc1nnc2scc(-c3ccc(F)cc3)n12)NCc1ccco1 5.75%
O=C(Nc1ccccc1)N1CCC(C(=O)N2CCN(Cc3ccccc3)CC2)CC1 0%
CCc1nc2c(OCCc3cccc(OC)c3)cccn2c1N(C)C(=O)c1ccc(C)cc1 -6.67%
NC(c1csc(NC(=O)Nc2cccc(C(F)(F)F)c2)n1)C1CCCCC1 (stereo not drawn) 13.3%
COc1cccc(NC(=O)C2(C)CCN2Cc2ccccc2Cl)c1 (stereo not drawn) 9.45%
CC(C)Cc1ccc(-c2cc3nc(NCc4cccc(Cl)c4)ccn3n2)cc1 16.3%
COCCNc1ncnc2c1ncn2[C@H]1CN(CCN2CCOCC2)C[C@@H](CO)O1 -14.7%
CCOC(=O)CNC(=O)CSc1nnc(-c2cccc(OC)c2)n1CC 0%
Oc1[nH]c2ccccc2c1N=Nc1c(F)c(F)c(F)c(F)c1F 17.9%
O=C(Cc1ccc([N+](=O)[O-])cc1)N/N=C/c1ccco1 3%
CCCc1nc2ccccc2n1C(C)C(=O)NC(C)(C)C (stereo not drawn) -12.7%
O=C(N1CCCCC1)N1CCN(C(=O)N2CCCCC2)CC1 -20.6%
COC(=O)CCNC(=O)c1ccc2[nH]c(C)c(C)c2c1 -22.3%
CCOc1ccc(C(=O)Nc2nccs2)cc1[N+](=O)[O-] 2.71%
Cc1ccc(-c2nnc(SCC(=O)N/N=C/c3cccs3)n2-c2ccc(C)cc2)cc1 11.6%
CCN(CC)CCCNC(=O)c1cc(-c2cccc(Cl)c2)on1 -19.8%
COC(=O)c1ccc2nc(-c3cccc(Br)c3)c(Cc3ccccc3C(F)(F)F)n2c1 0%
Cc1c(C(=O)NCC2CC2)sc(=O)n1Cc1cccc(F)c1 11.5%
CC1(C(=O)NS(=O)(=O)c2cccc(F)c2)CCN1C(=O)Cc1ccc(Cl)cc1Cl (stereo not drawn) -11%
COc1ccc(S(=O)(=O)N2CCCCC2)cc1C(=O)NC1CCS(=O)(=O)C1 (stereo not drawn) 22%
CC(=O)Nc1cc(-c2ccccc2F)cn2c(-c3cccc(C(F)(F)F)c3)cnc12 -2.07%
CC(C)(C)CC(=O)Nc1nc(C(N)Cc2ccc(C(F)(F)F)cc2)cs1 (stereo not drawn) 0%
COc1cccc(C(O)c2nc(-c3ccc(C)c(C)c3)cs2)c1 (stereo not drawn) 0%
CCc1oc(-c2ccc(OC)cc2)c(C(=O)OCCCCCO)c1C(C)OCCO (stereo not drawn) 14.5%
CN(CC(=O)Nc1ccc(Cl)cc1)CC(=O)Nc1cccc2ccccc12 -3.81%
O=C(NNS(=O)(=O)Cc1ccccc1)c1ccc([N+](=O)[O-])cc1 -19%
COc1cccc(NC(=O)N(C)C[C@@H]2Oc3ncc(Br)cc3C(=O)N([C@@H](C)CO)C[C@H]2C)c1 -24.9%
CC(C)Nc1nc(NCCOc2ccccc2Cl)c2sccc2n1 0%
CC1=C(C(=O)N2CCOCC2)CC(CC(=O)NCCN2CCOCC2)C(=O)N1CCC1=CCCCC1 (stereo not drawn) 35.9%
C[C@H]1CN([C@@H](C)CO)C(=O)CCCn2cc(nn2)CO[C@@H]1CN(C)S(=O)(=O)c1ccccc1C#N -12.5%
COc1ccccc1C(=O)NC(CCSC)C(=O)N1CCN(C/C=C/c2ccccc2)CC1 (stereo not drawn) -14%
COc1ccc(C(=O)N2CCCCC2c2cc(C(=O)Nc3ccc(F)c(Cl)c3)no2)cc1 (stereo not drawn) -6.17%
COc1ccc(S(=O)(=O)NC(=O)C2(C)CCN2C(=O)COc2ccc(Cl)cc2)cc1 (stereo not drawn) -5.73%
C[C@@H]1CN([C@@H](C)CO)C(=O)c2cc(Br)cnc2O[C@@H]1CN(C)C(=O)C1CCCCC1 22.5%
COc1ccc(C(=O)OCC(=O)NCC2CCCCC2)cc1S(=O)(=O)N1CCCc2ccccc21 8.09%
O=C(c1ccc(CS(=O)Cc2ccccc2Cl)o1)N1CCN(c2ccccc2)CC1 (stereo not drawn) 2.17%
Cc1ccc(S(=O)(=O)N2CC3C(=O)C[C@@H](c4ccccc4Cl)N(S(=O)(=O)c4ccc(C)cc4)C3CC2c2ccccc2)cc1 (stereo partly drawn) 9.92%
CC1(C(=O)NS(=O)(=O)c2ccc(C#N)cc2)CCN1C(=O)c1ccc(C2CCCCC2)cc1 (stereo not drawn) -14.3%
